{
  "source": "paper PMC13083723",
  "about": "(Patterns, 2026)",
  "note": "Screen size: about 5,400 compounds; about 190 (3.5%) showed an effect of 50% or more. Shown is part of a subset that was picked to be rich in strong results.",
  "data": [
    {"tested_on": "Vero-E6", "test": "primary screen, phospholipidosis by LipidTOX staining; higher = more effect of the substance", "conditions": "10 µM", "method_in_brief": "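Single-concentration screen at 10 μM, with DMSO 0.1 v/v % and amiodarone 10 μM as controls. Read-out is LipidTOX Red phospholipid staining, which tolerates aldehyde fixation, in Vero-E6 cells.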", "units": {"result_ITMP": "%"}, "values": [
      {"smiles": "CCOC(=O)c1cc2ccc(O)cc2oc1=O", "result_ITMP": -3.11},
      {"smiles": "CC(=O)NCCCS(=O)(=O)[O-]", "result_ITMP": 7.64},
      {"smiles": "Cc1nc(=O)c2c([nH]1)CCSC2", "result_ITMP": -2.05},
      {"smiles": "COc1cc2nccc(Oc3ccc(NC(=O)C4(C(=O)Nc5ccc(F)cc5)CC4)cc3)c2cc1OC", "result_ITMP": 0.07},
      {"smiles": "CCCC1(CCC)CCC2(CCN(CCCN(CC)CC)C2)CC1", "result_ITMP": 109},
      {"smiles": "Nc1ncnc2c1c(-c1ccc(Oc3ccccc3)cc1)nn2C1CCCC1", "result_ITMP": -1.17},
      {"smiles": "CN1CCCC1CCSc1ccc(O)cc1", "note": "(stereo not drawn)", "result_ITMP": 2.34},
      {"smiles": "Cc1ccc(C(=O)C(C)CN2CCCCC2)cc1", "note": "(stereo not drawn)", "result_ITMP": -4.52},
      {"smiles": "Cc1ccc(C(=O)Nc2cccc(C(F)(F)F)c2)cc1Nc1nc(-c2cccnc2)nc2c1cnn2C", "result_ITMP": -4.6},
      {"smiles": "CN[C@H]1CC[C@@H](c2ccc(Cl)c(Cl)c2)c2ccccc21", "result_ITMP": 56.1},
      {"smiles": "Cc1onc(-c2ccccc2Cl)c1C(=O)N[C@@H]1C(=O)N2[C@@H]1SC(C)(C)[C@@H]2C(=O)[O-]", "result_ITMP": 4.56},
      {"smiles": "COc1cc2c(Nc3ccc(Cl)c(Cl)c3F)ncnc2cc1OC[C@@H]1C[C@@H]2CN(C)C[C@@H]2C1", "result_ITMP": 55.5},
      {"smiles": "NC(N)=NCCC[C@@H](N)C(=O)N[C@@H](CCCN=C(N)N)C(=O)N1CCC[C@H]1C(=O)N1C[C@H](O)C[C@H]1C(=O)NCC(=O)N[C@@H](Cc1cccs1)C(=O)N[C@@H](CO)C(=O)N1Cc2ccccc2C[C@@H]1C(=O)N1[C@H](C(=O)N[C@@H](CCCN=C(N)N)C(=O)O)C[C@@H]2CCCC[C@@H]21", "result_ITMP": -1.28},
      {"smiles": "O=C(NCCCN1CCCCCC1)C(c1ccccc1)C1CCCCC1", "note": "(stereo not drawn)", "result_ITMP": 36.5},
      {"smiles": "Nc1c(S(=O)(=O)[O-])cc(Nc2cccc3ccccc23)c2c1C(=O)c1ccccc1C2=O", "result_ITMP": -11.1},
      {"smiles": "CN1CCN(C2=Cc3ccccc3Oc3ccc(Cl)cc32)CC1", "result_ITMP": 61.3},
      {"smiles": "O=C(O)CCCCN(CCc1ccccc1OCc1ccc(CCc2ccccc2)cc1)Cc1ccc(C(=O)O)cc1", "result_ITMP": 0.2},
      {"smiles": "Cc1ccccc1N(C)C(=O)c1ccc(S(=O)c2nccs2)c([N+](=O)[O-])c1", "note": "(stereo not drawn)", "result_ITMP": 70.1},
      {"smiles": "O=C(O[C@H]1C[C@H]2CC[C@@H](C1)[N+]21CCCC1)C(O)(c1ccccc1)c1ccccc1", "result_ITMP": -3.78},
      {"smiles": "CCN(CC)CC1CCN(c2ncc3ncnc(Nc4ccc(F)c(Cl)c4)c3n2)CC1", "result_ITMP": 97},
      {"smiles": "O=C1Nc2ccc(Cl)c3c2C1(CCCCN1CC=C(c2ccc(Cl)cc2)CC1)CCC3", "note": "(stereo not drawn)", "result_ITMP": 70.2},
      {"smiles": "COc1ccc2[nH]cc(C3=CCNCC3)c2c1", "result_ITMP": -0.41},
      {"smiles": "COc1cc(N2CCOCC2)ccc1Nc1ncc(Cl)c(Nc2ccccc2NS(C)(=O)=O)n1", "result_ITMP": 51.4},
      {"smiles": "CN(CC[C@@H](Oc1ccc(-c2ccccc2)cc1)c1ccc(F)cc1)CC(=O)O", "result_ITMP": 0.25},
      {"smiles": "C=C[C@]1(C)C[C@@H](OC(=O)CS[C@@H]2C[C@H]3CC[C@@H](C2)N3C)[C@]2(C)[C@H](C)CC[C@]3(CCC(=O)[C@H]32)[C@@H](C)[C@@H]1O", "result_ITMP": 12.9},
      {"smiles": "Cc1onc(-c2ccccc2)c1C(=O)NC1C(=O)N2[C@@H]1SC(C)(C)[C@@H]2C(=O)[O-]", "note": "(stereo partly drawn)", "result_ITMP": -4.06},
      {"smiles": "COc1cccc2c1C(=O)c1c(O)c3c(c(O)c1C2=O)C[C@@](O)(C(=O)CO)C[C@@H]3OC1C[C@H](N2CCO[C@H](OC)C2)C(O)[C@H](C)O1", "note": "(stereo partly drawn)", "result_ITMP": 0.2},
      {"smiles": "COC(=O)C(c1ccccc1)C1CCCCN1", "note": "(stereo not drawn)", "result_ITMP": 10.3},
      {"smiles": "O=C([O-])C(O)Cc1ccc(O)c(O)c1", "note": "(stereo not drawn)", "result_ITMP": 1.45},
      {"smiles": "C[C@H]1[C@H](OC(=O)CCC(=O)O)O[C@@H]2O[C@@]3(C)CC[C@H]4[C@H](C)CC[C@@H]1[C@@]24OO3", "result_ITMP": 7.77},
      {"smiles": "O=C(Nc1ccc2c(O)cc(S(=O)(=O)[O-])cc2c1)Nc1ccc2c(O)cc(S(=O)(=O)[O-])cc2c1", "result_ITMP": -7.47},
      {"smiles": "OCc1ccc(-c2nn(Cc3ccccc3)c3ccccc23)o1", "result_ITMP": -1.24},
      {"smiles": "CC(=O)NCCc1c[nH]c2ccccc12", "result_ITMP": -3.74},
      {"smiles": "CCc1cccc(CC)c1N=C1NCCN1", "result_ITMP": -5.43},
      {"smiles": "C[N+](C)(C)CC(=O)[O-]", "result_ITMP": -1.21},
      {"smiles": "CO[C@@]1(NC(=O)Cc2cccs2)C(=O)N2C(C(=O)[O-])=C(COC(N)=O)CS[C@@H]21", "result_ITMP": -2.27},
      {"smiles": "CC1(C)CCC(C)(C)c2c1cc(C(=O)Nc1cc(F)c(C(=O)O)c(F)c1)c(O)c2Cl", "result_ITMP": -2.47},
      {"smiles": "CCCC(CCC)C(=O)NCc1ccc2c(cnn2-c2ccccc2OC)c1", "result_ITMP": 0.82},
      {"smiles": "O=C(O)[C@H]1CC[C@H](c2cc3cccnc3c(-c3cccc(F)c3)n2)CC1", "result_ITMP": -0.01},
      {"smiles": "CN1CCN(C(c2ccccc2)c2ccccc2)CC1", "result_ITMP": 16.1},
      {"smiles": "CN[C@@H]1[C@H](OC2[C@H](O[C@H]3[C@H](O)[C@@H](O)[C@H](NC(=N)N)[C@@H](O)[C@@H]3NC(=N)N)O[C@@H](C)[C@]2(O)C=O)O[C@@H](CO)[C@H](O)[C@H]1O", "note": "(stereo partly drawn)", "result_ITMP": -1.71},
      {"smiles": "COc1cc(C(=O)NCc2ccc(OCCN(C)C)cc2)cc(OC)c1OC", "result_ITMP": -1.29},
      {"smiles": "O=[N+]([O-])O[C@@H]1CO[C@H]2[C@@H]1OC[C@@H]2O", "result_ITMP": -9.17},
      {"smiles": "CCOC(=O)C1CSC(Cc2ccc(OCc3ccc([N+](=O)[O-])cc3)cc2)N1", "note": "(stereo not drawn)", "result_ITMP": -2.45},
      {"smiles": "O=C(CCn1cnc2c(O)ncnc21)Nc1ccc(C(=O)O)cc1", "result_ITMP": -5.54},
      {"smiles": "Nc1cccc(CNC(=O)c2ccc(Oc3ccc(OCc4cccc(F)c4)cc3)nc2)c1", "result_ITMP": -1.49},
      {"smiles": "Cn1cnc([N+](=O)[O-])c1Sc1[nH]cnc2ncnc1-2", "result_ITMP": -1.78},
      {"smiles": "CC(=O)OCC1=C(C(=O)[O-])N2C(=O)[C@@H](NC(=O)CCCC(N)C(=O)[O-])C2SC1", "note": "(stereo partly drawn)", "result_ITMP": 1.34},
      {"smiles": "Cc1ccc(C(=O)N(CCCN)[C@@H](c2nc3cc(Cl)ccc3c(=O)n2Cc2ccccc2)C(C)C)cc1", "result_ITMP": 75.7},
      {"smiles": "CSc1ccc2c(c1)C(N1CCN(C)CC1)Cc1ccccc1S2", "note": "(stereo not drawn)", "result_ITMP": 79.9},
      {"smiles": "CN(C(=O)Cc1ccccc1)C(CN1CCCC1)c1ccccc1", "note": "(stereo not drawn)", "result_ITMP": 6.1},
      {"smiles": "COc1cc2c(NC3CCN(C4CCCCC4)CC3)nc(N3CCCN(C(C)C)CC3)nc2cc1OCCCN1CCCCC1", "result_ITMP": -1.55},
      {"smiles": "NC(N)=N/C(N)=N/CCc1ccccc1", "result_ITMP": -1.11},
      {"smiles": "OC[C@@H](O)C(O[C@@H]1O[C@H](CO)[C@H](O)[C@H](O)[C@H]1O)[C@H](O)[C@@H](O)CO", "note": "(stereo partly drawn)", "result_ITMP": -8.28},
      {"smiles": "O=C([O-])C(Cl)Cl", "result_ITMP": -4.51},
      {"smiles": "C[C@]12CCC(=O)C=C1C=CC1C2CC[C@@]2(C)C1CC[C@@]2(O)CCC(=O)[O-]", "note": "(stereo partly drawn)", "result_ITMP": -3.36},
      {"smiles": "Cc1c(C(=O)Nc2ccc(N3C[C@@H](C)O[C@@H](C)C3)nc2)cccc1-c1ccc(OC(F)(F)F)cc1", "result_ITMP": -6.29},
      {"smiles": "CN(C)CC/C=C1/c2ccccc2COc2ccccc21", "result_ITMP": 41.1},
      {"smiles": "CN1CCCC(CC2c3ccccc3Sc3ccccc32)C1", "note": "(stereo not drawn)", "result_ITMP": 74.2},
      {"smiles": "O=C(CN1CCN(Cc2ccc3c(c2)OCO3)CC1)N1c2ccccc2Sc2ccccc21", "result_ITMP": 15.4},
      {"smiles": "Cc1ccc(Sc2ccccc2N2CCNCC2)c(C)c1", "result_ITMP": 57.3},
      {"smiles": "CC(C)COCC(CN(Cc1ccccc1)c1ccccc1)N1CCCC1", "note": "(stereo not drawn)", "result_ITMP": 66.8},
      {"smiles": "Nc1nnc2[nH]c3ccccc3nc1-2", "result_ITMP": -7.77},
      {"smiles": "CCNC(=O)CCC(N)C(=O)O", "note": "(stereo in doubt)", "result_ITMP": -4.2},
      {"smiles": "COc1ccc2nc3ccc(Cl)cc3c(SCCCN)c2c1", "result_ITMP": -9.55},
      {"smiles": "c1ccc2c(c1)Sc1ccccc1N2CC1CN2CCC1CC2", "note": "(stereo not drawn)", "result_ITMP": 71.6},
      {"smiles": "c1ccc([C@@H]2C[C@H]2NC2CCNCC2)cc1", "result_ITMP": 27.9},
      {"smiles": "Cc1cc(C)cc(NC(=O)Cc2ccc(OC(C)(C)C(=O)[O-])cc2)c1", "result_ITMP": 9.78},
      {"smiles": "CC(Cc1cccc(C(F)(F)F)c1)NCCOC(=O)c1ccccc1", "note": "(stereo not drawn)", "result_ITMP": 6.92},
      {"smiles": "Nc1nc(=O)c2c(CCc3ccc(C(=O)N[C@@H](CCC(=O)[O-])C(=O)[O-])cc3)c[nH]c2[nH]1", "result_ITMP": -3.84},
      {"smiles": "C[C@]12CCC(=O)C=C1CCC1C2[C@@H](O)C[C@@]2(C)C1CC[C@]2(O)C(=O)COC(=O)CCC(=O)O", "note": "(stereo partly drawn)", "result_ITMP": -1.39},
      {"smiles": "C[C@@H]1[C@H](O)[C@@H](C)/C=C/C=C/C=C/C=C/C=C/C=C/C=C/[C@H](O[C@@H]2O[C@H](C)[C@@H](O)[C@H](N)[C@@H]2O)C[C@@H]2O[C@](O)(C[C@@H](O)C[C@@H](O)[C@H](O)CC[C@@H](O)C[C@@H](O)CC(=O)O[C@H]1C)C[C@H](O)[C@H]2C(=O)O", "result_ITMP": 0.23},
      {"smiles": "C[C@@]12C[C@@]3(O)O[C@@H](O1)[C@]1(COC(=O)c4ccccc4)[C@H]3C[C@@]12O[C@@H]1O[C@H](CO)[C@@H](O)[C@H](O)[C@H]1O", "result_ITMP": -5.49},
      {"smiles": "COc1cc2cc(c1Cl)N(C)C(=O)C[C@H](OC(=O)C(C)C)[C@]1(C)O[C@H]1[C@H](C)[C@@H]1C[C@@](O)(NC(=O)O1)[C@H](OC)/C=C/C=C(\\C)C2", "result_ITMP": -0.8},
      {"smiles": "CCCNCC(O)COc1ccccc1C(=O)CCc1ccccc1", "note": "(stereo not drawn)", "result_ITMP": 86.6},
      {"smiles": "COC(=O)C1=C(C)NC(C)=C(C(=O)OCCN2CCN(C(c3ccccc3)c3ccccc3)CC2)C1c1cccc([N+](=O)[O-])c1", "note": "(stereo not drawn)", "result_ITMP": 11.6},
      {"smiles": "CCCC(=O)c1cc(F)ccc1OCC(O)CNC(C)(C)C", "note": "(stereo not drawn)", "result_ITMP": 20.3},
      {"smiles": "CC[C@H](C)[C@H](NC(=O)[C@H](CCC(=O)O)NC(=O)[C@H](CCC(=O)O)NC(=O)[C@H](Cc1ccccc1)NC(=O)[C@H](CC(=O)O)NC(=O)CNC(=O)[C@H](CC(N)=O)NC(=O)CNC(=O)CNC(=O)CNC(=O)CNC(=O)[C@@H]1CCCN1C(=O)[C@H](CCCNC(=N)N)NC(=O)[C@@H]1CCCN1C(=O)[C@H](N)Cc1ccccc1)C(=O)N1CCC[C@H]1C(=O)N[C@@H](CCC(=O)O)C(=O)N[C@@H](CCC(=O)O)C(=O)N[C@@H](Cc1ccc(O)cc1)C(=O)N[C@@H](CC(C)C)C(=O)O", "result_ITMP": 0.65},
      {"smiles": "CC#C[C@@H](CC(=O)[O-])c1ccc(OCc2cccc(-c3ccc(C(F)(F)F)cc3)c2)cc1", "result_ITMP": 2.55},
      {"smiles": "c1ccc(Cn2c(N3CCNCC3)nc3ccccc32)cc1", "result_ITMP": 51.9},
      {"smiles": "CC(C)[C@@H]1C(=O)N(S(C)(=O)=O)[C@@H]2CCN(C(=O)/C=C/CN3CCCCC3)[C@H]21", "result_ITMP": 0.42}
    ]}
  ]
}
